Measurements: PubChem BioAssay (NCATS)
Inconclusive results are not listed. Activity calls are given as the source filed them. Unless noted, calls come from the whole dose curve.

Tests used:
[1] = target: Lysosomal acid glucosylceramidase (Homo sapiens) (UniProt P04062); assay: Glucocerebrosidase-p2 (AID 348; in the data active = potency below about 10 µM; note: potency is the fitted concentration of half-maximal effect); conditions: purified GBA, blue fluorogenic substrate, 40 min
Outline: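 Compounds titrated from 0.6 nM upwards against 0.2 nM enzyme in pH 5.9 citric acid/KH2PO4, taurocholate, tween-20; blue fluorogenic substrate 80 uM, 40 min room temperature, stopped and read Ex 365/Em 440 for AC50.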

[2] = target: Cytochrome P450 1A2 (Homo sapiens) (UniProt P05177); assay: p450-cyp1a2 (AID 410);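 note: -100% = full effect of reference inhibitor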
Sequence of Cytochrome P450 1A2 (Homo sapiens) (P05177 whole entry, looked up): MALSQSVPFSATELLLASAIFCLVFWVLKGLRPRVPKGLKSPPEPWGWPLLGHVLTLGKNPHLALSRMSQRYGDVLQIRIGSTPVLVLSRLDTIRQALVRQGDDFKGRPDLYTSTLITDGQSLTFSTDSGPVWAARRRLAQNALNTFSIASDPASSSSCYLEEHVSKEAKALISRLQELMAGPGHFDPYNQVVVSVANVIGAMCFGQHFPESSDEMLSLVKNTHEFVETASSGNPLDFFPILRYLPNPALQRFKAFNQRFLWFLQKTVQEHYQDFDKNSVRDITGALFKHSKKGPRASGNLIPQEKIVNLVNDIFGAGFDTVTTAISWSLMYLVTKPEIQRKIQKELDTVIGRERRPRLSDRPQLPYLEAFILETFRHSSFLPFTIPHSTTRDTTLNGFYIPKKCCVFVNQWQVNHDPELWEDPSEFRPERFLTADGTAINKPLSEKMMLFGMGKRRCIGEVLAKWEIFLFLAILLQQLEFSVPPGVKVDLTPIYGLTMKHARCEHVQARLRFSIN
Outline: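 Luminescent readout of luciferin formed from Luciferin-ME by human CYP1A2; data normalized against complete inhibition by 57 uM furafylline. Enzyme 20nM, substrate 100uM at Km, 100mM KPO4 buffer, 60 min reaction at room temperature.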

[3] = NFAT Signaling Pathway (AID 444; active = well fitted curve in either direction with a large enough effect, not every such curve was filed as active;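 note: carbachol stimulus at about its EC50 of 1 µM final; % is set by controls: 0 for no effect and ±100 for the full control effect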); conditions: Jurkat NFAT-bla M1, carbachol, beta-lactamase ratio, 5 h; at 7.69 µM (top of the series) unless noted
Outline: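 Read-out: CCF4 FRET ratio (460 nm/530 nm) after 1 h RT dye loading, used for %activity and AC50 from titration series. Cells: Jurkat NFAT-β-lactamase/M1 line, treated with compound plus 1 uM carbachol for 5 h, 37 °C.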

[4] = Stat Signaling Pathway (AID 446; active = well fitted curve in either direction with a large enough effect, not every such curve was filed as active;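 note: ME-180 cervical cancer cells given 40 pM IL-6 alongside compound; SIE-controlled beta-lactamase reporter measured as 460/530 nm FRET emission ratio; % is set by controls: 0 for no effect and ±100 for the full control effect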); conditions: ME-180 SIE beta-lactamase reporter, IL-6 stimulated, 5 h; at 7.69 µM (top of the series) unless noted
Outline: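 Screening format detects activators and inhibitors alike: ME-180 SIE-bla cells stimulated at 40 pM IL-6 for 5 hrs with compound, then dual-emission beta-lactamase read at 405 nm excitation.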

[5] = target: Glucocorticoid receptor (Homo sapiens) (UniProt P04150); assay: GR-EFC Redistribution (AID 451); conditions: CHO-K1 GR-EFC translocation, beta-gal luminescence, 2 h; note: potency is the fitted concentration of half-maximal effect
Sequence of Glucocorticoid receptor (Homo sapiens) (P04150 whole entry, looked up, the tested form may be a part): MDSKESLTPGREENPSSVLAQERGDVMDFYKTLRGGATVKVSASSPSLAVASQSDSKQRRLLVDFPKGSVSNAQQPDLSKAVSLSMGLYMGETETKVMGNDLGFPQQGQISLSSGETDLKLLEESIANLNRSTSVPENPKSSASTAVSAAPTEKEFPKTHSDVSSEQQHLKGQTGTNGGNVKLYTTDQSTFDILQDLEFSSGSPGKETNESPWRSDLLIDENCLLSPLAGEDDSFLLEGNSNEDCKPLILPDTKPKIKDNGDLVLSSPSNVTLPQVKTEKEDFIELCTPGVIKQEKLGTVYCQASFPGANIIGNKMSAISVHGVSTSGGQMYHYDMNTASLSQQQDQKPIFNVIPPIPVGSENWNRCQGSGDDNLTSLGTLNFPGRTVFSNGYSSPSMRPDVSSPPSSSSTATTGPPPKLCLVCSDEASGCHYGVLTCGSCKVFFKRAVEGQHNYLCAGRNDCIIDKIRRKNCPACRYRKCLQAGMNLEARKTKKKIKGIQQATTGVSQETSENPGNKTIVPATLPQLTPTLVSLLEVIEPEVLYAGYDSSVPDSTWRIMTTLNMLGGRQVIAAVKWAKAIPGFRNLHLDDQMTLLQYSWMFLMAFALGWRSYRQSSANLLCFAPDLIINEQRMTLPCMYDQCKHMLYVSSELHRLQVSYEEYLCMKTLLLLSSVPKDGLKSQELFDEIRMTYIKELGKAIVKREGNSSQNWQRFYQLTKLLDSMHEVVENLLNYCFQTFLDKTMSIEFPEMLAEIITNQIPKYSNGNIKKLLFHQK
Outline: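 Translocation of GR-ED fusion to nuclear EA restores b-gal, read by luminescence after 1 h room-temperature detection. Engineered CHO-K1 biosensor cells, 1,000/well, exposed 2 h at 37 C to titrations up to 46 uM final.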

[6] = target: Mitogen-activated protein kinase 10 (Mus musculus) (UniProt Q61831); assay: JNK3 AlphaScreen Assay (AID 530; active = well fitted curve in either direction with a large enough effect, not every such curve was filed as active;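 note: kinase came from lysate of stimulated human HepG2 cells; signal reports phosphorylation of biotinylated GST-cJun 1-79 at Ser73 with 10 µM ATP; % is set by controls: 0 for no effect and ±100 for the full control effect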)
Outline: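 Compound titrations were preincubated 15 minutes at room temperature with substrate, antibody and pre-activated JNK3-containing HepG2 lysate. Reactions were started with 10 uM ATP and stopped with EDTA-containing bead buffer for AlphaScreen detection.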

[7] = target: 3',5'-cyclic-AMP phosphodiesterase 4B (Homo sapiens) (UniProt Q07343); assay: qHTS Assay for Inhibitors of PDE-IV (AID 607; active = well fitted activation curve with a large enough effect in the main read-out, with a control signal flat, not every such curve was filed as active; note: % of control where 0% means no effect)
Sequence of 3',5'-cyclic-AMP phosphodiesterase 4B (Homo sapiens) (Q07343 whole entry, looked up): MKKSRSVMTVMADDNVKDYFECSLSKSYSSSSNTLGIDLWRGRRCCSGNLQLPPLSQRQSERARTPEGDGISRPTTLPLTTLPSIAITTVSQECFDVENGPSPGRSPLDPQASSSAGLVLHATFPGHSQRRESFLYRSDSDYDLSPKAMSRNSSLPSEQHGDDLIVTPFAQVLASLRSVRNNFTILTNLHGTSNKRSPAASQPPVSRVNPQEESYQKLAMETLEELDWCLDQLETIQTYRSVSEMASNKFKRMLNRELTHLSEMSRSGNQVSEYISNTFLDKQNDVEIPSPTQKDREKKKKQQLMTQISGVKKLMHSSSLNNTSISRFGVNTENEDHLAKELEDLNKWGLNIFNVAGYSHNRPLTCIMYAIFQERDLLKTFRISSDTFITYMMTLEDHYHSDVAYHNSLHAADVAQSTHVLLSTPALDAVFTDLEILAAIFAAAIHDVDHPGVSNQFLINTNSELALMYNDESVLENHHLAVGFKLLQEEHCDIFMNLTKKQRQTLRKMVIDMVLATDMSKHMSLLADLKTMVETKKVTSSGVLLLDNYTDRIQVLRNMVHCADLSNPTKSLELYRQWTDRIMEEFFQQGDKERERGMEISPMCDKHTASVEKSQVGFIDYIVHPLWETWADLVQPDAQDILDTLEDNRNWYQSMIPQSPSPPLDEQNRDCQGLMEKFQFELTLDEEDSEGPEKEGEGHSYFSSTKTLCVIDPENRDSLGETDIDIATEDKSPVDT
Outline: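 The readout is membrane depolarisation from a cAMP-sensing CNG channel, detected with a potential dye at ex 535/em 590. Cells were HEK293-derived (endogenous PDE-IV) at 1000 cells/well, titrated up to 22.9 uM final.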

[8] = target: Cytochrome P450 3A4 (Homo sapiens) (UniProt P08684); assay: qHTS Assay for Activators of Cytochrome P450 3A4 (AID 885; active = well fitted curve in the direction sought with a large enough effect; an effect the other way counts as inactive or inconclusive; note: nearly all actives have a fitted effect of over 65% in size)
Sequence of Cytochrome P450 3A4 (Homo sapiens) (P08684 whole entry, looked up): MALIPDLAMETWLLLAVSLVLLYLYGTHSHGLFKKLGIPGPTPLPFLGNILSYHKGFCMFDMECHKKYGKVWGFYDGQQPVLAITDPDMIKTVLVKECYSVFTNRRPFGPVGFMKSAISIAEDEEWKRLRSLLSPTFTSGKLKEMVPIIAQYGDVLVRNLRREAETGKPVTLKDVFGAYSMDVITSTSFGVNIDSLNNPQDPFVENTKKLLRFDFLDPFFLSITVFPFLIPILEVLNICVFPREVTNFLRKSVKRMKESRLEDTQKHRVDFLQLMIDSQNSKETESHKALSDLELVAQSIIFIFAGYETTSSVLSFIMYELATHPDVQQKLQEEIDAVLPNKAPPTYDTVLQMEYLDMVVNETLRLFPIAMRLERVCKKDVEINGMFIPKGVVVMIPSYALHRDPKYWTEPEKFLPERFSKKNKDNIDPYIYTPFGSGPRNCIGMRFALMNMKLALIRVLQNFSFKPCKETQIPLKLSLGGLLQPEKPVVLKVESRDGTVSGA
Outline: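 Steps: enzyme/substrate mix dispensed; compound added, 10 min RT; NADPH regeneration solution added, 60 min RT; luciferin detection buffer stops reaction; 20 min later luminescence measured.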

[9] = qHTS Assay for Lipid Storage Modulators (AID 1519); conditions: Drosophila S3 cells, BODIPY lipid droplet/cell ratio, laser cytometry, cells loaded with oleic acid; for activity change, negative = inhibition: at 57.5 µM (top of the series)
Outline: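 Cells seeded at 5,000 per well were treated with compounds over a concentration series and loaded with oleic acid (400 uM, as added). Lipid droplet fluorescence (488 nm excitation, 500-530 nm channel) was read by laser-scanning cytometry and normalized to 20 uM Triacsin C.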

[10] = Primary qHTS for small molecule stabilizers of the endoplasmic reticulum resident proteome: Secreted ER Calcium Modulated Protein (SERCaMP) assay (AID 1508630; active = well fitted curve in the direction sought with a large enough effect; an effect the other way counts as inactive or inconclusive; note: % is set by controls: 0 for no effect and ±100 for the full control effect)
Outline: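 GLuc-SERCaMP-expressing SH-SY5Y cells, pretreated 16 h with compound, are challenged with thapsigargin to empty ER calcium stores; after 4 h, coelenterazine is added directly to the medium and luminescence is imaged.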

[11] = target: Glucocorticoid receptor (Homo sapiens) (UniProt P04150); assay: GR-GFP Redistribution (AID 450;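 active = compounds whose dose series gives a full or clear partial fitted curve of increased nuclear translocation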; note: potency is the fitted concentration of half-maximal effect); conditions: U2OS GR-GFP nuclear translocation, laser cytometry, 2 h
[12] = Confirmation and Secondary Assay for Modulators of Hemoglobin Beta Chain Splicing at IVS2 654 locus (AID 910; active = well fitted curve in the direction sought with a large enough effect; an effect the other way counts as inactive or inconclusive;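 note: HeLa cells stably carrying EGFP split by mutant beta-globin IVS2-654 intron; per-well total GFP intensity by laser scanning cytometry after 2-day treatment; % of control where 0% means no effect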)
Outline: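 Readout: per-well total peak green fluorescence (488 nm ex, 500–520 nm em) from objects 5–250 µm, reflecting correct splicing of an EGFP-654 reporter. Compounds were applied for 2 days at 37 °C to overnight-plated HeLa EGFP-654 cells; controls were DMSO and 500 nM IVS2-654 PNA.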

[13] = target: Ubiquitin carboxyl-terminal hydrolase 1 (Homo sapiens) (UniProt O94782); assay: Inhibitors of USP1/UAF1: Pilot qHTS (AID 504865; active = well fitted curve in the direction sought with a large enough effect; an effect the other way counts as inactive or inconclusive;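 note: rhodamine fluorescence freed from ubiquitin-rhodamine substrate followed over time; top concentration of the series differs between compounds; % is set by controls: 0 for no effect and ±100 for the full control effect; nearly all actives have a fitted effect of over 35% in size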)
Sequence of Ubiquitin carboxyl-terminal hydrolase 1 (Homo sapiens) (O94782 whole entry, looked up): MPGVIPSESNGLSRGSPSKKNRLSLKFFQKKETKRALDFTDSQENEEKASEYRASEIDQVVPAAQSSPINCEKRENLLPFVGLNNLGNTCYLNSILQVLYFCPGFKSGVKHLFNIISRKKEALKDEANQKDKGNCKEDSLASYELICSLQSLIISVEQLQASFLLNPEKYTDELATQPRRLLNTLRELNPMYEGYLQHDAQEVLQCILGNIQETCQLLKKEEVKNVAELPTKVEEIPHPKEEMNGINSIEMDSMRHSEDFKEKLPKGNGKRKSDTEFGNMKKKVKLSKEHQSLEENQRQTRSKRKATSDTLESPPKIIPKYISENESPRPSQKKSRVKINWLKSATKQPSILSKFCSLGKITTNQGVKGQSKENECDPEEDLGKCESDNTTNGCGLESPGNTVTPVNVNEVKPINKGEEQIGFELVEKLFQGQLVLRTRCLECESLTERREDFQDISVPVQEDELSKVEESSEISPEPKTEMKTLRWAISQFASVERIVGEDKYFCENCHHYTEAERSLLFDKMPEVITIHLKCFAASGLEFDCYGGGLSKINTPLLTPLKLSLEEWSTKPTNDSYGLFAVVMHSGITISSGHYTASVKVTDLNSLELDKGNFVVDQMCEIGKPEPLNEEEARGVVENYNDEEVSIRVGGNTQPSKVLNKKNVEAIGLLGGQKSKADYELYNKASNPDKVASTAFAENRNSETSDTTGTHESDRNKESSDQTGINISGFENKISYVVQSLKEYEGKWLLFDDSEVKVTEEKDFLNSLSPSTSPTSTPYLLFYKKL
Outline: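 Enzyme-free wells gave the negative control, while test wells held 1nM USP1/UAF1 preincubated with compound for 15 min at room temperature. Ub-Rho at 150nM final started the reaction, and fluorescence at 480/540 nm was recorded kinetically.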

[14] = target: Cytochrome P450 2D6 (Homo sapiens) (UniProt P10635); assay: qHTS Assay for Inhibitors and Substrates of Cytochrome P450 2D6 (AID 891; active = well fitted curve in the direction sought with a large enough effect; an effect the other way counts as inactive or inconclusive; note: potency is the fitted concentration of half-maximal effect; nearly all actives have a fitted effect of over 60% in size)
Sequence of Cytochrome P450 2D6 (Homo sapiens) (P10635 whole entry, looked up): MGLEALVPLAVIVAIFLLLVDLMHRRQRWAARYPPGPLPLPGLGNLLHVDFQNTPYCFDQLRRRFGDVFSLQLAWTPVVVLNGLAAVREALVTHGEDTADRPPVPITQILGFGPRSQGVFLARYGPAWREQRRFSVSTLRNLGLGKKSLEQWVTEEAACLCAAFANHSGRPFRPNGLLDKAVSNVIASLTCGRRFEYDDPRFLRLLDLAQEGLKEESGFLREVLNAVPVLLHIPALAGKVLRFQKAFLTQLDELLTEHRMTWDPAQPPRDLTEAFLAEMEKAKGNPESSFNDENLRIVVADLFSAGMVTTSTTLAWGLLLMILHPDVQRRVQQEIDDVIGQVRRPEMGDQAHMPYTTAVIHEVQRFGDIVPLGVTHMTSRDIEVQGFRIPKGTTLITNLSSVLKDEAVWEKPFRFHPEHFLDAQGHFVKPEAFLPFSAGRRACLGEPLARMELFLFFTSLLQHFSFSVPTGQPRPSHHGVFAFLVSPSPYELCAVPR
Outline: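 Human CYP2D6 (5 nM) with 30 uM Luciferin-ME EGE (at Km) in 100 mM KPO4, compound preincubated 10 min, then NADPH regeneration system for 60 min at room temperature. Luciferin read by luminescence; normalized to 1.43 uM quinidine.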

[15] = measured here: cell count channel max response
[16] = measured here: lipid channel max response

Sequence of Lysosomal acid glucosylceramidase (Homo sapiens) (P04062 whole entry, looked up): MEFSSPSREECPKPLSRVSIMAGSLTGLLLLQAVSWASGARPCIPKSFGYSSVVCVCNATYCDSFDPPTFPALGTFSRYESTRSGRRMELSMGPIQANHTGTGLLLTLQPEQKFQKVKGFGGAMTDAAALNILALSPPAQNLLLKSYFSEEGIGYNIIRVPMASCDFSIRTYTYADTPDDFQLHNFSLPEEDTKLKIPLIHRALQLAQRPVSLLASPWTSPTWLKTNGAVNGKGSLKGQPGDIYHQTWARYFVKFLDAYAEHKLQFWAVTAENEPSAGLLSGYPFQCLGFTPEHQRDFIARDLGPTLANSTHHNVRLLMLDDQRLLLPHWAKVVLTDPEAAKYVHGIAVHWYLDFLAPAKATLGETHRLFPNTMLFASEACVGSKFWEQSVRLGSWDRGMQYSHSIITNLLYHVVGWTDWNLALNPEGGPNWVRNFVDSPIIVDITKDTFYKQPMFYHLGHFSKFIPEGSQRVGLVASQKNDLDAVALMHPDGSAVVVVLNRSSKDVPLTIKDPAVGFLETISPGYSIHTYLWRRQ

SMILES	Potency [1]	Potency [2]	activity change, negative = inhibition [3]	activity, negative = inhibition [4]	Potency [5]	Potency [6]	Potency [7]	Potency [8]	activity change, negative = inhibition [9]	max response [9, 15] [%]	max response [9, 16] [%]	outcome [10]	Potency [11]	Potency [12]	Potency [13]	Potency [14]
CC(C)NC(=O)N1CC[C@@]2(CCCN(S(=O)(=O)c3ccccc3)C2)C1	> 11.4 µM (inactive)	inactive	18.4% (inactive)	1.4% (inactive)	> 46 µM (inactive)	inactive	inactive	inactive	3.83% (inactive)	-9.01	-4.67	inactive				
Cc1noc(C)c1-c1ccc2ncnc(NC3CC3)c2c1	> 11.4 µM (inactive)				> 46 µM (inactive)	inactive	inactive		-8.16% (inactive)	-21.4	-28.4	inactive	> 46 µM (inactive)	inactive	inactive	
COc1ccccc1CN1CCC2(CC1)CCN(S(C)(=O)=O)CC2	> 11.4 µM (inactive)	inactive	-27.6% (inactive)	-4.05% (inactive)	> 46 µM (inactive)	inactive	inactive		-1.09% (inactive)	-18.8	-18.2	inactive				0.02 µM (active)
